Measurements from a collection of fitness landscapes (doi:10.1126/science.1257360).
Over roughly 140,000 sequences, “enrichment ratio after two sorts for PhoP signalling” has its median near 0; the highest 2% begin near 11. What follows is part of a selection rich in the highest values, with near analogues and random picks from the rest.

B1: PhoQ; a variant is named by its letters at X, in order, P23837 (parent)
chain: MKKLLRLFFPLSLRVRFLLATAAVVLVLSLAYGMVALIGYSVSFDKTTFRLLRGESNLFYTLAKWENNKLHVELPENIDKQSPTMTLIYDENGQLLWAQRDVPWLMKMIQPDWLKSNGFHEIEADVNDTSLLLSGDHSIQQQLQEVREDDDDAEMTHSVAVNVYPATSRMPKLTIVVVDTIPVELKSSYMVWSWFIYVLSANLLLVIPLLWVAAWWSLRPIEALAKEVRELEEHNRELLNPATTRELTSLVRNLNRLLKSERERYDKYRTTLTDLTHSLKTPLXXLQXXLRSLRSEKMSVSDAEPVMLEQISRISQQIGYYLHRASMRGGTLLSRELHPVAPLLDNLTSALNKVYQRKGVNISLDISPEISFVGEQNDFVEVMGNVLDNACKYCLEFVEISARQTDEHLYIVVEDDGPGIPLSKREVIFDRGQRVDTLRPGQGVGLAVAREITEQYEGKIVAGESMLGGARMEVIFGRQHSAPKDE

Variants of: B1
Assay: enrichment ratio after two sorts for PhoP signalling (ratio (wild type AVST 3.29)); higher = more functional
Conditions: with PhoP (E. coli)

Variant | enrichment ratio
QWMF | ≤ 0.25
VRHG | ≤ 0.25
GYNH | ≤ 0.25
TDKY | ≤ 0.25
TGYH | 1.03
IQEV | ≤ 0.25
PSYQ | 1.11
NMVW | ≤ 0.25
ACNH | ≤ 0.25
PWHD | ≤ 0.25
AITS | 9.53
ACTH | 2.87
VLVW | ≤ 0.25
AWHD | 24.7
AMTS | 13.9
ACGH | 13.6
AMVW | 11.8
AMWI | ≤ 0.25
LWHD | ≤ 0.25
SCPW | ≤ 0.25
KEAN | ≤ 0.25
YKMT | 0.253
GVMF | 2.88
MYDC | ≤ 0.25
VHEE | ≤ 0.25

Variant | enrichment ratio
MGNK | ≤ 0.25
EGFI | ≤ 0.25
EGVD | ≤ 0.25
QFHL | ≤ 0.25
WTPV | ≤ 0.25
FCGM | ≤ 0.25
WFML | ≤ 0.25
GWCM | ≤ 0.25
QTWG | ≤ 0.25
AKTD | ≤ 0.25
KKTC | ≤ 0.25
AMGH | 51
AKTI | 23.6
AMYD | ≤ 0.25
AMTH | 0.411
AMTD | ≤ 0.25
KKTI | ≤ 0.25
AITC | 19
AIFC | ≤ 0.25
AIGH | 2.15
AMGD | 11.5
DKAP | ≤ 0.25
KDMR | ≤ 0.25
TRNK | ≤ 0.25
HVKY | ≤ 0.25

Variant | enrichment ratio
PFRW | ≤ 0.25
KMGT | ≤ 0.25
QKFN | ≤ 0.25
RPYD | ≤ 0.25
AMTI | 11.6
AKFC | ≤ 0.25
AKTC | 30.2
AKTK | ≤ 0.25
AMWM | ≤ 0.25
AMVA | ≤ 0.25
AMPM | ≤ 0.25
AITI | 10.7
NMTI | ≤ 0.25
NMVQ | ≤ 0.25
AMVQ | 13.1
AMIM | 29.3
DMSC | ≤ 0.25
KPPG | ≤ 0.25
MFQM | ≤ 0.25
IEMM | ≤ 0.25
MKCV | ≤ 0.25
WYPM | ≤ 0.25
IISF | ≤ 0.25
KMPW | ≤ 0.25
LYRY | ≤ 0.25

Variant | enrichment ratio
PGVK | ≤ 0.25
AMFC | ≤ 0.25
AMGQ | 13.7
AKAQ | 7.28
AHGQ | ≤ 0.25
AMNK | ≤ 0.25
AMTC | 20.7
NMGQ | ≤ 0.25
NMAQ | ≤ 0.25
AMAQ | 12.1
HQSV | ≤ 0.25
LFRC | ≤ 0.25
PWKY | ≤ 0.25
DPKV | ≤ 0.25
TIQF | 9.01
SQIN | 12.8
SRIN | ≤ 0.25
NAIN | ≤ 0.25
SCIN | 0.637
SGIN | 11.4
KAIN | ≤ 0.25
EQIN | ≤ 0.25
SAIN | 11.8
TGIN | ≤ 0.25
VAML | 7.99

Variant | enrichment ratio
KNIR | ≤ 0.25
SWRM | ≤ 0.25
TMWP | ≤ 0.25
SLWP | ≤ 0.25
DKCH | ≤ 0.25
VWNG | ≤ 0.25
AQSY | 12.7
AISY | 5.51
ADSY | ≤ 0.25
GGSY | ≤ 0.25
TGSY | 15.9
AGSY | 14.7
AKSY | 2.91
AHSY | ≤ 0.25
RGSY | ≤ 0.25
DTDV | ≤ 0.25
WMKH | ≤ 0.25
MNKP | ≤ 0.25
RIYR | ≤ 0.25
FFTK | ≤ 0.25
WFGI | ≤ 0.25
HTNW | ≤ 0.25
KLTI | ≤ 0.25
MSHF | 2.07
MRHV | ≤ 0.25

Variant | enrichment ratio
KSGV | ≤ 0.25
MSGV | 13.8
KAGV | ≤ 0.25
MSHV | 17.4
SEQA | ≤ 0.25
GVVG | ≤ 0.25
LEYW | ≤ 0.25
RSAR | ≤ 0.25
EASM | ≤ 0.25
WILQ | ≤ 0.25
FPLQ | ≤ 0.25
FITA | ≤ 0.25
NSLQ | 0.291
MPLQ | ≤ 0.25
MALQ | 13.1
TSLQ | 16.4
FALQ | 7.48
FIMQ | ≤ 0.25
FILQ | 11.5
FDLQ | ≤ 0.25
FQLQ | 17.7
TPCV | ≤ 0.25
HIPN | ≤ 0.25
WRHY | ≤ 0.25
GDYV | ≤ 0.25

Variant | enrichment ratio
LQVN | ≤ 0.25
DQMY | ≤ 0.25
VHFI | ≤ 0.25
FDRQ | ≤ 0.25
LRHY | ≤ 0.25
FCLQ | 6.86
FSLQ | 11.8
KSLQ | ≤ 0.25
LNSK | ≤ 0.25
QECM | ≤ 0.25
TCYA | 1.75
TCCM | 20
TCTM | 21.1
TCIM | 0.447
TCYN | 3.25
TCNM | 1.24
TCWM | ≤ 0.25
TCGM | 15.3
FCTM | ≤ 0.25
VECM | 0.698
TCYM | 12.1
IMKY | ≤ 0.25
VMEY | ≤ 0.25
TYKQ | ≤ 0.25
IGCI | ≤ 0.25

Variant | enrichment ratio
THAC | 6.19
SQFC | ≤ 0.25
WRVD | ≤ 0.25
ISHC | ≤ 0.25
YTMN | ≤ 0.25
EMDR | ≤ 0.25
DSWL | ≤ 0.25
RECW | ≤ 0.25
FMGG | ≤ 0.25
EQVK | ≤ 0.25
TCCK | 21.6
TCCQ | 12.5
TCKQ | ≤ 0.25
VECQ | 8.23
VECK | ≤ 0.25
TCCI | 7.17
TDEN | ≤ 0.25
QTMG | ≤ 0.25
DPLR | ≤ 0.25
SCTS | 14.9
SCTA | 12.7
SCTH | 9.21
SCTD | ≤ 0.25
SCTC | 7.94
SCTK | 7.2

Variant | enrichment ratio
LRRQ | ≤ 0.25
NIGG | ≤ 0.25
LVAY | ≤ 0.25
HFFS | ≤ 0.25
PHFW | ≤ 0.25
MSAF | 3.4
KMAF | ≤ 0.25
STAF | 7.65
MCAF | 32.1
WIAF | ≤ 0.25
MKAF | ≤ 0.25
SRAF | ≤ 0.25
MMAF | 13
SCAF | 16.3
MIAF | 14
MAAF | ≤ 0.25
KCAF | ≤ 0.25
LHIP | ≤ 0.25
RPYE | ≤ 0.25
AWSD | ≤ 0.25
WEIC | ≤ 0.25
FTRG | ≤ 0.25
AQMD | ≤ 0.25
LIFC | ≤ 0.25
PKNW | ≤ 0.25

Variant | enrichment ratio
FRIG | ≤ 0.25
LEYC | 4.32
WRGG | ≤ 0.25
TYMG | 14.3
TYHG | ≤ 0.25
TYCE | ≤ 0.25
TYCA | 12.1
TYVG | 0.756
TYCI | ≤ 0.25
FWCS | 1.37
HQAE | ≤ 0.25
APEP | ≤ 0.25
AHCL | 9.7
ACFH | ≤ 0.25
ACCK | 12.8
KCCY | ≤ 0.25
ACCC | 34.1
VCCY | ≤ 0.25
ACCI | 26.9
ACCY | 19.6
KCCC | ≤ 0.25
ACCA | 7.21
ACCS | 2.23
YDTQ | ≤ 0.25
GRPL | ≤ 0.25

Variant | enrichment ratio
KEDR | ≤ 0.25
FEMC | 10.8
IQYT | ≤ 0.25
DHLG | ≤ 0.25
NLYQ | ≤ 0.25
MPYA | ≤ 0.25
ACCM | 14.9
ACCE | ≤ 0.25
ACCG | 25.4
ACCV | 8.87
ACNK | ≤ 0.25
PCQA | ≤ 0.25
HATN | ≤ 0.25
NYIP | ≤ 0.25
TAMD | 6.3
TACE | ≤ 0.25
TACF | 18.8
KACL | ≤ 0.25
TAAI | 7.96
KACF | ≤ 0.25
NACF | ≤ 0.25
TACL | 11.4
TACS | 14.1
NACL | 4.16
TACA | 8.47

Variant | enrichment ratio
TACI | 22.6
WKNR | ≤ 0.25
VKRR | ≤ 0.25
DLFL | ≤ 0.25
DTVY | ≤ 0.25
GNTN | ≤ 0.25
FYCC | ≤ 0.25
AHHD | ≤ 0.25
RGHL | 0.34
VRKH | ≤ 0.25
TACC | 13.6
KACC | ≤ 0.25
TACR | 14.8
TAQP | ≤ 0.25
YACQ | ≤ 0.25
TACQ | 15
TADH | 4.03
NACR | ≤ 0.25
TAKR | ≤ 0.25
WVLV | ≤ 0.25
EKCV | ≤ 0.25
QQYK | ≤ 0.25
RYKI | ≤ 0.25
WKHA | ≤ 0.25
HFSC | ≤ 0.25

Variant | enrichment ratio
VSFV | 0.649
WDSR | ≤ 0.25
NQCD | ≤ 0.25
TQCD | 29.3
AQCD | 42.7
IQCD | ≤ 0.25
AKCD | 0.285
WLCD | ≤ 0.25
KKCD | ≤ 0.25
ANCD | 0.285
AICD | 5.13
TKCD | 21.6
SLCD | 17.9
PLCD | ≤ 0.25
